# Reference: PubChem BioAssay (NCI)
# This is part of a sample that, as a whole, favours compounds with a hit. Of some 79,000 tested, about 15% had one in any assay. A number with no mark means an inactive call. Calls of active or inactive are those of the source. Cut-off read from the data, not from the text of the source: active = growth inhibition above about 70%; inactive = the rest.
# How the values were obtained:
# [1] = NCI Yeast Anticancer Drug Screen. Data for the rad50 strain (AID 155);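 note: 0% = growth of vehicle-only cultures of the same strain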; conditions: S. cerevisiae rad50 strain growth inhibition; at 50.0 µM; stronger effect = higher value
# Procedure, shortened: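 Readout: growth inhibition relative to vehicle-treated cultures. Compound exposure was carried out in a genetically defined yeast strain deficient in DNA damage repair.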
# [2] = NCI Yeast Anticancer Drug Screen. Data for the mec2-1 strain (AID 157); conditions: S. cerevisiae mec2-1 strain, at 50.0 µM, stronger effect = higher value
# Procedure, shortened: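 Mutant yeast (mec2-1) grown with compound; growth inhibition relative to vehicle control reported.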
# [3] = NCI Yeast Anticancer Drug Screen. Data for the sgs1 mgt1 strain (AID 161);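 note: 0% = growth of cultures given vehicle only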; conditions: S. cerevisiae sgs1 mgt1 strain, at 50.0 µM, stronger effect = higher value
# Procedure, shortened: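 Compounds are added to genetically altered yeast, and growth is compared with cultures given vehicle alone to give percent inhibition.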
# [4] = NCI Yeast Anticancer Drug Screen. Data for the cln2 rad14 strain (AID 165);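 note: 0% = growth equal to vehicle treated cultures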; conditions: S. cerevisiae cln2 rad14 strain, at 50.0 µM, stronger effect = higher value
# Procedure, shortened: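 Readout is yeast growth inhibition versus vehicle-treated controls, using a strain with cln2 and rad14 alterations exposed to compound.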
# [5] = NCI Yeast Anticancer Drug Screen. Data for the bub3 strain (AID 167); conditions: S. cerevisiae bub3 mutant strain, at 50.0 µM, stronger effect = higher value
# Procedure, shortened: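 Readout: yeast growth inhibition, expressed relative to vehicle-only wells. The test organism is a mutant strain from a panel with lesions in DNA repair or checkpoint genes.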
# [6] = NCI Yeast Anticancer Drug Screen. Data for the mlh1 rad18 strain (AID 175); conditions: S. cerevisiae mlh1 rad18 strain growth inhibition; at 50.0 µM; stronger effect = higher value
# Procedure, shortened: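 Genetically defined yeast (DNA repair-deficient) exposed to compounds; growth inhibition determined relative to vehicle.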
SMILES,growth inhibition [1],growth inhibition [2],growth inhibition [3],growth inhibition [4],growth inhibition [5],growth inhibition [6]
C[Si](C)(C)c1ccc(CC2(Cc3ccc([Si](C)(C)C)cc3)CCNC2)cc1,-32.9%,-39%,-19.9%,3.75%,-10.2%,-25.9%
C/C(=N\NC(=S)N(C)C)c1nc2ncccc2[nH]1,-44.1%,-24.1%,-64.8%,-1.5%,18.7%,-19.1%
CN1C(=O)C2CSCN2C1=S (stereo unspecified),-38%,-7.7%,-5.4%,-12.3%,-13.6%,5.1%
O=[N+]([O-])c1ccccc1Oc1ccccc1,33.6%,-8.65%,5.65%,14.2%,-14.7%,8%
C[C@]12CCC(=O)C=C1CC[C@@H]1C2=CC[C@]2(C)/C(=C\CO)CC[C@@H]12,7.5%,-14.4%,10.8%,-5.4%,-10.8%,9.4%
CCCCN(CCCC)CCC(O)c1ccc(OC)c2ccccc12 (stereo unspecified),44.6%,4.55%,56.2%,57.4%,16.4%,49.7%
O=C1OC2(c3ccc(O)cc3Oc3cc(O)ccc32)c2ccccc21,6.6%,0.55%,10.2%,26.7%,-0.05%,-1.2%
CC(=O)OC(C)C(O)C(O)C(/C=C/C1CC=CC(=O)O1)OC(C)=O (stereo unspecified),32.2%,9.45%,23.6%,10.6%,19.6%,11.8%
O=C1N2Cc3c4ccc5c3CN3C(=O)N6Cc7c(ccc(c7CN1C6(c1ccccc1)C23c1ccccc1)OCCOCCNCCOCCO4)OCCOCCNCCOCCO5 (stereo unspecified),-31.1%,-26.2%,-34.2%,3.4%,-16.2%,-30.1%
CN=NNc1ccc(C#N)cc1,7.3%,1.4%,-1.85%,-14.1%,-6.65%,5.5%
CCCOC(=O)c1ccccc1C=O,-12.1%,-3.5%,-18.6%,-49.9%,-10.3%,23.4%
c1ccc(-c2ccc(-c3c(-c4ccccc4)ccc(-c4ccccc4)c3-c3ccccc3)cc2)cc1,20.8%,-0.7%,-10.1%,20.9%,-2.85%,-1.4%
[Cu+2].[NH-]C(Cc1ccc(O)cc1)C(=O)O.[NH-]C(Cc1ccc(O)cc1)C(=O)O (stereo unspecified),13.1%,1.55%,-12.6%,15.2%,1.65%,5%
COc1ccc(/C=C2\CCC/C(=C\c3ccc(O)c(CN4CCCCC4)c3)C2=O)cc1,89.2% (active),85.5% (active),91.2% (active),83% (active),89.1% (active),91.2% (active)
COC(=O)/C=C/c1ccccc1,17.4%,-14.3%,-15.6%,-1.2%,-27.9%,19.4%
CC(=O)n1nnc(CC#N)c1-c1ccccc1,20.4%,7.5%,2.65%,5.1%,-23.2%,-15.3%
CC(C)/C=C1\CCC(CN2CCCC2)C1=O (stereo unspecified),61.5%,34.6%,48.5%,44.5%,40.7%,63.5%
CC(C)(C)NC(=S)NC1CC2CC1C1Cc3ccccc3C21 (stereo unspecified),20.6%,-1.45%,22.9%,-37.5%,5.8%,1.9%
CC(C)N(C(=O)c1ncccc1C(=O)c1ccccn1)C(C)C,-11.4%,-5.65%,-4.75%,-5.2%,-5.85%,-5.05%
CSCSCC(CO)NC(=O)/C=C\c1ccccc1 (stereo unspecified),-0.7%,-4.05%,7.15%,-21.7%,4%,3.5%
COc1c(C)c(OC)c(C(=O)CC(C)C)c(OC)c1C,0.4%,5.05%,35.2%,20.4%,19.7%,-29.6%

SMILES,growth inhibition [1],growth inhibition [2],growth inhibition [3],growth inhibition [4],growth inhibition [5],growth inhibition [6]
NC(=O)c1nnc2c(F)cccc2c1N,-39.2%,-29.4%,-15.3%,-0.8%,-27.2%,-24.6%
CC(=O)Nc1c(C)ccc(C)c1C(=O)O,3.65%,-0.7%,8.25%,1.15%,13.8%,11.8%
CC1(c2ccc[n+](Cc3ccccc3)c2)OCCO1,-15.7%,-31.1%,-12.8%,-11.2%,-39.6%,-27.1%
CCOC(=O)C1=C(O)C(=O)N(Cc2ccccc2)C1,-4.65%,-29.6%,14.3%,-0.7%,49.5%,-23.8%
CCCCCCCCCC(O)CO (stereo unspecified),-20.6%,-20.7%,-23.8%,6.4%,-10.6%,-5.95%
O=C(c1ccccc1)C1CC2C=CC1C2 (stereo unspecified),4.3%,-8.25%,2.4%,36.9%,-0.7%,17.2%
Cc1cc(N(CCC#N)CCC#N)ccc1/C(N=Nc1ccc(Cl)cc1)=N\NC(=O)c1cc(Cl)ccc1O,-16.6%,-16.1%,-31.1%,-20.2%,-29.6%,-59.5%
CC(=O)C(c1ccccc1)S(=O)(=O)c1ccc(C)cc1 (stereo unspecified),13.8%,-18.4%,-11.7%,-42.4%,24.9%,-1.5%
NC(=O)[N+](=CC(=S)Nc1ccccc1Cl)C(N)=O,-43.3%,-43.5%,-36.7%,-15.8%,-33.4%,34.6%
CC(=O)OC(C)/C=C\C#N (stereo unspecified),-17.9%,14.3%,5.25%,-2.65%,0.35%,37.8%
CNCCN(C)Cc1ccccc1,-17.4%,-24.6%,-3.8%,11%,10.7%,-8.3%
CN(C)CCn1c(CO)nc2c1c(=O)n(C)c(=O)n2C,-9.95%,12.2%,-21.4%,-15.2%,0.1%,-5.6%
CC(NC(=O)N=Nc1ccccc1)C(=O)O (stereo unspecified),-3.05%,-8.95%,-9.6%,-39%,-11.1%,6.2%
Ic1ccc(N=Nc2ccccc2)cc1,-8%,-11.9%,-5.35%,-70.3%,25.3%,-12.5%
O=C1CCC(=O)N1C(c1ccccc1)(c1ccccc1)N1C(=O)CCC1=O,-20.9%,12.2%,-2%,29.1%,8.25%,-6.85%
O=C(O)C(O)c1ccc(Cl)c(Cl)c1 (stereo unspecified),29.4%,-24.3%,7.2%,-13.3%,15.8%,11.1%
COC1(OC)N=C(N)C2(C#N)C(C)CC(=O)N(N(C)C)C12C#N (stereo unspecified),7.15%,6.1%,-27.4%,-2.7%,-37.4%,-34.9%
OC1CCCCC1OC1CCc2ccccc2C1 (stereo unspecified),19.1%,19.5%,-5.25%,29.9%,50%,33.1%
O=S(=O)(O)c1cc(O)c2ccc3c(S(=O)(=O)O)cc(S(=O)(=O)O)c4ccc1c2c34,-11.7%,-23.1%,-2.85%,6.8%,10.6%,3.75%
CC(C)CCC[C@@H](C)[C@H]1CC[C@H]2[C@@H]3CC[C@H]4OC(=O)CC[C@]4(C)[C@H]3CC[C@]12C,-19.4%,-33.9%,-30.4%,-2.2%,-27.7%,-9.85%
